Experimental data: PubChem BioAssay AID602430 (NMMLSC, 2012)
This is one part of the list.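 Rule for the calls: active = repeat-averaged ratio response below 75% of DMSO, the collection mean minus 3 SD; inactive = the rest.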

Target: ATP-binding cassette sub-family B member 6 (Homo sapiens) (UniProt Q9NP58)
Assay: blockers of ABCB6-driven porphyrin uptake – K562-ABCB6 cells, flow cytometry, cherry pick 1, confirmation (AID 602430);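 note: median porphyrin fluorescence at 575 nm with 488 nm excitation from mitochondria; lower ratio means less porphyrin signal so ABCB6 inhibition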
Details: K562-ABCB6 porphyrin accumulation, 1 h, at 10 µM, hits give low values

Sequence of ATP-binding cassette sub-family B member 6 (Homo sapiens) (Q9NP58 whole entry, looked up): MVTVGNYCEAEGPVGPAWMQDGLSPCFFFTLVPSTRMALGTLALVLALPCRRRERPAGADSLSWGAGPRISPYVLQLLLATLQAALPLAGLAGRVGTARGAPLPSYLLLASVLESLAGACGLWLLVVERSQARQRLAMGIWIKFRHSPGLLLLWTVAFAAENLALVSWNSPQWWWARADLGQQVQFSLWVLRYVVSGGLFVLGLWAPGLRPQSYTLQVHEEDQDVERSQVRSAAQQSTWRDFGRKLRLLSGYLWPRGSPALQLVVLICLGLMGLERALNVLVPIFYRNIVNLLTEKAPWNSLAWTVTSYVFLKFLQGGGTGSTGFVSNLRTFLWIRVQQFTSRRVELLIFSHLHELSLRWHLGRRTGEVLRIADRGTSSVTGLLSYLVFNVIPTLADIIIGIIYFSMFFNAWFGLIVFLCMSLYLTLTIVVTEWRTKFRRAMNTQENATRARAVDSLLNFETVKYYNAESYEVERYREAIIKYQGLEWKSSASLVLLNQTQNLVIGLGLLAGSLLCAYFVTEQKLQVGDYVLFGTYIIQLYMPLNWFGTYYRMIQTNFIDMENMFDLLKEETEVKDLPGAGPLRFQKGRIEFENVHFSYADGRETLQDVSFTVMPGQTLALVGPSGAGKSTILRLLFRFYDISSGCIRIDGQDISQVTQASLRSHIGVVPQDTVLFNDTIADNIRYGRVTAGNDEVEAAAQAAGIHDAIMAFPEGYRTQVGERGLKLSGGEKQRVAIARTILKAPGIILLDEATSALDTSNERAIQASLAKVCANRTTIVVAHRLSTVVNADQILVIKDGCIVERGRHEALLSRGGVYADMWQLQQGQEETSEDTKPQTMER

Ratio response (% of DMSO), inactive:
Cc1cc(C)cc(NC(=O)NCc2ccccn2)c1 96%, CCn1c(COc2ccccc2)nnc1SCC(=O)Nc1ccc2c(c1)OCCO2 97%, O=C(Nn1cnc2ccccc2c1=O)c1ccc(F)cc1Cl 93%, COc1ccccc1C(=O)C(O)c1ccccc1OC (centres undefined) 102%, COc1cccc(N(CC(=O)N2CCc3ccccc3C2)S(C)(=O)=O)c1 100%, CCS(=O)(=O)N1CCC(N2CCN(c3ccccc3)CC2)CC1 103%, OCCC1CN(Cc2cnc(-c3ccccc3)s2)CCN1CCc1ccccc1 (centres undefined) 102%, COc1ccc(CCNS(=O)(=O)c2ccc(F)cc2)cc1OC 101%, Cc1ccc(NC(=O)N2CCC(c3nc4c(nnn4Cc4c(F)cccc4Cl)c(=O)[nH]3)CC2)cc1 98%, CCCOC(=O)C1=C(C)NC2=C(C(=O)C(C(=O)OC)C(C)C2)C1c1ccc(N(C)C)cc1 (centres undefined) 100%, Cc1ccc(Cl)cc1N1CCN(C(=O)c2cccc3c(=O)c(C)c(-c4ccccc4)oc23)CC1 102%, CC(C)C(=O)NCC(c1cccs1)S(=O)(=O)c1ccc(F)cc1 (centres undefined) 100%, COC(=O)CNC(=O)c1cc(-c2ccncc2)nc2ccccc12 101%, CCC(=O)N1CCCC1(C)C(=O)Nc1ccc2c(c1)CCN2C(C)=O (centres undefined) 99%, Cc1ccccc1NC(=O)C(C)OC(=O)CCC(=O)N(CC(C)C)c1c(N)n(CC(C)C)c(=O)[nH]c1=O (centres undefined) 101%, COc1ccc(CCNC2=C(Cl)C(=O)N(Cc3ccccc3)C2=O)cc1OC 100%, O=C(COc1ccc(-n2cnnn2)cc1)Nc1ccccc1Cl 99%, CC1(C)Cc2c(C#N)c(SCc3nc4ccccc4[nH]3)nc(N3CCOCC3)c2CO1 96%, Cc1cccc(N2CCN(C(=O)CCS(=O)(=O)c3ccc4c(c3)NC(=O)C(C)S4)CC2)c1C (centres undefined) 96%, CCOC(=O)N1CCN(C(=O)CN(C2CCCCC2)S(C)(=O)=O)CC1 101%, CC(C(=O)Nc1ccc(F)c(F)c1F)N1CCCCCC1 (centres undefined) 101%, O=C(c1ccc(Cl)cc1)c1cnc(Nc2ccccc2)s1 102%, COc1cc2[nH]c(=S)n(Cc3ccc(F)cc3)c(=O)c2cc1OC 100%, Cc1ccccc1OCC(=O)Nc1nnc(S(=O)(=O)N2CCCC2)s1 101%, Cc1cccc(NC(=O)c2nc(S(=O)(=O)Cc3ccccc3)ncc2Cl)c1 90%, Cc1nn(-c2ccccc2)c(C)c1C(=O)OCC(=O)NC(=O)NC1CCCCC1 97%, CCOc1ccc(NC(=O)CC2NCCNC2=O)cc1 (centres undefined) 100%, Cc1cccc(CS(=O)(=O)c2ncc(Cl)c(C(=O)Nc3ccc(F)cc3)n2)c1 89%, CC1(C(=O)NS(=O)(=O)c2cccc(F)c2)CCN1C(=O)Cc1cc(F)ccc1F (centres undefined) 97%, O=C1CCCC2=C1C(c1cccs1)n1nc(SCc3ccccc3)nc1N2 (centres undefined) 102%, Cc1ccc2nc3c(cc(C(=O)NCCc4ccccc4)c(=N)n3CC3CCCO3)c(=O)n2c1 (centres undefined) 102%, Cc1ccc(SCC(=O)Nc2ncc(C)s2)cc1 103%, O=C(NCCSc1ncc(-c2ccccc2)[nH]1)c1ccco1 102%, O=C(Cc1cccs1)NCc1cccc(C(F)(F)F)c1 103%
